Assay results: PubChem BioAssay AID2685 (National Center for Advancing Translational Sciences (NCATS), 2010)
Out of some 320,000 compounds screened, about 2,100 (0.66%) were called active. Inconclusive results (about 53%) are left out. Calls come from the whole dose curve; as a rule, active = well fitted inhibition curve with a large enough effect in the signal ratio, with a control signal flat (not every such curve was filed as active); inconclusive = small, poorly fitted or top-dose-only effect, or effect the other way, or a change in a side signal; inactive = flat fitted curve, though single readings scatter; the % refers to the signal ratio. This excerpt belongs to a sample that is enriched for actives.

Test: qHTS Assay for Lipid Storage Modulators in Drosophila S3 Cells;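 for cell number change: cells counted by Cell Tracker Red CMTPX staining in the red channel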
Settings: BODIPY lipid droplet fluorescence, 18-24 h, cells fed with added oleic acid; cell number change: measured here: cell count max response; series mostly up to 46.1 µM
Method in brief: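 Laser-scanning cytometry quantifies lipid droplet accumulation (500–530 nm total intensity; droplet/cell object ratio) in oleic acid-fed (400 uM added) Drosophila S3 cells treated with a concentration series. 20 uM Triacsin C defined 100% inhibition.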
Potency is the fitted concentration of half-maximal effect.

SMILES	Potency	cell number change
COc1ccc(NC(=O)c2cccc(N3C(=O)C4C5C=CC(C6CC56)C4C3=O)c2)c(OC)c1 (stereo unspecified)	5.17 µM (active)	
COc1ccc(C(C(=O)NCC2CCCO2)N(Cc2cccs2)C(=O)c2snc(C(N)=O)c2N)cc1OC (stereo unspecified)	inactive	25.6%
CCCn1c(=O)[nH]c(=O)c2c1nc(-c1ccccc1OC(F)F)n2CCOC	inactive	1.56%
CCC(=O)NC(C)c1cc(Cl)c2ccccc2c1O (stereo unspecified)	inactive	-12.2%
COc1ccc(NC(=O)c2nc(SC)ncc2Cl)cc1	inactive	
O=C1N=C(N2CCN(c3cccc4ccccc34)CC2)S/C1=C/c1cccs1	inactive	
CC(=O)Nc1ccc(S(=O)(=O)N(C)CC(=O)OCC(=O)N2CCCCCC2)cc1	inactive	-4.09%
Cc1cc(C)c(OCC(=O)Nc2ccc(S(=O)(=O)N3CCCC3)cc2)c(C)c1	inactive	
CN1C(=O)/C(=C/c2cccc(Cl)c2)Sc2ccc(C(=O)N3CCOCC3)cc21	inactive	
CCC(C(=O)NCc1ccco1)N(C(=O)CNS(=O)(=O)c1ccc(C)cc1)c1ccccc1OC (stereo unspecified)	inactive	-11.8%
CNC(=O)C(=O)Nc1cc2c3c(c1)CCN3C(=O)CC2	inactive	
Cc1cc(C)cc(N(CC(=O)NC2CCCC2)C(=O)c2csnn2)c1	inactive	20%
COc1ccc(C)cc1N1CC(C(=O)Nc2ccccc2N2CCCCC2)CC1=O (stereo unspecified)	1.03 µM (active)	3.68%
CCOC(=O)C1=NNC2C(=O)N(CC)C(=O)C12 (stereo unspecified)	13 µM (active)	12.2%
COc1ccc(/C=N/NC(=O)c2cccnc2)cc1CN1CCN(c2ccc(F)cc2)CC1	inactive	3.44%
CS(=O)(=O)N1CCC(C(=O)Nc2ccc(Cl)c(Cl)c2)CC1	inactive	-6.77%
Cc1ccc(NS(=O)(=O)c2ccc(C(=O)NCc3ccccn3)cc2)cc1	inactive	0.232%
COc1ccccc1/C=C/C(=O)c1ccc(Cl)cc1	4.61 µM (active)	1.97%
COc1ccc(NC(=O)CSc2nc3ccccc3nc2N2CCCCC2)cc1	inactive	-10.4%
COc1cc(C2NC(=O)NC(C)=C2C(C)=O)cc(OC)c1OC (stereo unspecified)	inactive	0.318%
CCCc1cc(=O)oc2c(C)c(OCC(=O)NCCN3CCOCC3)ccc12	inactive	19.4%
CCC(=O)Nc1ccc(NC(=O)CSc2nnnn2-c2ccc3c(c2)OCCO3)cc1	inactive	5.29%
Cc1cccc(N2CCN(c3ccc(N4C(=O)CCCC4=O)cc3[N+](=O)[O-])CC2)c1C	inactive	4.71%
O=C1CCCN1CCCNS(=O)(=O)c1ccc(Cl)c(C(=O)N2CCOCC2)c1	23.1 µM (active)	-15.3%
Cc1ccc(CS(=O)Cc2ccc(C(=O)N3CCN(c4ccccc4)CC3)o2)cc1 (stereo unspecified)	inactive	
CCC(=O)N1CCN(c2ccc(NC(=O)c3ccc4c(c3)OCCO4)cc2)CC1	inactive	25.3%
Cc1ccccc1-n1c(SCC(=O)O)nc2sc3c(c2c1=O)CCCC3	inactive	
